Test [1] deals with Tyrosine-protein kinase SYK (Homo sapiens) (UniProt P43405). The following applies: at 10 µM.
The target in test [2] is T1, Mitogen-activated protein kinase kinase kinase 7 (Homo sapiens) (UniProt O43318).
T1 sequence (whole entry): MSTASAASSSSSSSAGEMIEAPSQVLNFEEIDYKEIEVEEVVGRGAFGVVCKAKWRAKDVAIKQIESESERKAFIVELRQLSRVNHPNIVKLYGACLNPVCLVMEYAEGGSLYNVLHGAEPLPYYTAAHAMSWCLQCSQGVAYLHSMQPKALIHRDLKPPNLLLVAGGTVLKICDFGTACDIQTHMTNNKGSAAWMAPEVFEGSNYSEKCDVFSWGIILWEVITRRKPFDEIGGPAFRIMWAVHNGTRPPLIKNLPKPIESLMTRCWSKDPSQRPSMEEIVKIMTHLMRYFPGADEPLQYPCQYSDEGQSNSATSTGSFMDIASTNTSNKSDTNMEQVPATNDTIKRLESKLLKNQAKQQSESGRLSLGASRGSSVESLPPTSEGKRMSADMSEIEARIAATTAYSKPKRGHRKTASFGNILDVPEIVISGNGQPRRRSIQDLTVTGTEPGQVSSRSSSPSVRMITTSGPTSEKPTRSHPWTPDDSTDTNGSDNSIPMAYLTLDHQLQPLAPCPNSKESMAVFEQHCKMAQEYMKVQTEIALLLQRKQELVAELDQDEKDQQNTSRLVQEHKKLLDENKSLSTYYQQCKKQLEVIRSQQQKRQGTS
To be noted: at 1 µM.

In test [3] the target is T1, Mitogen-activated protein kinase kinase kinase 7 (Homo sapiens). The following applies: at 10 µM.
Test [4] addresses T2, Serine/threonine-protein kinase TAO1 (Homo sapiens) (UniProt Q7L7X3).
T2 sequence (whole entry): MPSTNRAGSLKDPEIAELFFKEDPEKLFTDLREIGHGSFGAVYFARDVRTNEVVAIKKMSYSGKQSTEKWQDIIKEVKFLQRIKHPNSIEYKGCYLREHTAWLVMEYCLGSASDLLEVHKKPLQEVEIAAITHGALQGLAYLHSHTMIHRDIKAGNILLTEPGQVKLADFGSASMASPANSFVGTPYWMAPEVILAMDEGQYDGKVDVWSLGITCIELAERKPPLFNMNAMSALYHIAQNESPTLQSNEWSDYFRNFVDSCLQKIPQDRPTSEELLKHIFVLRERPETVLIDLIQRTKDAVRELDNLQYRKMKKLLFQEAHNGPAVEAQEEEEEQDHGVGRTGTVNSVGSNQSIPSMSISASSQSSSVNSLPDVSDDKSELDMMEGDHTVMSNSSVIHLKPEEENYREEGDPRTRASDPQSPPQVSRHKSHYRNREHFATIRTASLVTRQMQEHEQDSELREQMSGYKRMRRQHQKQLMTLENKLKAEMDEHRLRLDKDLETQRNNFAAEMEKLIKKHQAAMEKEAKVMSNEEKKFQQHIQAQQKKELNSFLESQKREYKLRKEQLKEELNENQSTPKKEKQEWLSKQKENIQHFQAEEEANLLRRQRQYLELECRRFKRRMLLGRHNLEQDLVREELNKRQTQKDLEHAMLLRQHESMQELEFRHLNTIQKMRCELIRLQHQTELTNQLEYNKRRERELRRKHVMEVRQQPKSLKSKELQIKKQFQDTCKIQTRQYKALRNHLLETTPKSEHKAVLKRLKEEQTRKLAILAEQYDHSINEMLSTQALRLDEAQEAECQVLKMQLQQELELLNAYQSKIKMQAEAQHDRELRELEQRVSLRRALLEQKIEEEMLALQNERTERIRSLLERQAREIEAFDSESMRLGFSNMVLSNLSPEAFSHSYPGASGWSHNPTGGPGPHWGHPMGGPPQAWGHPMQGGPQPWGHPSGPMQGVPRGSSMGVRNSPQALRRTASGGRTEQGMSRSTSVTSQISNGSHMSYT
To be noted: at 10 µM.

Test [5] has as its target T3, Serine/threonine-protein kinase TAO2 (Homo sapiens) (UniProt Q9UL54).
T3 sequence (whole entry): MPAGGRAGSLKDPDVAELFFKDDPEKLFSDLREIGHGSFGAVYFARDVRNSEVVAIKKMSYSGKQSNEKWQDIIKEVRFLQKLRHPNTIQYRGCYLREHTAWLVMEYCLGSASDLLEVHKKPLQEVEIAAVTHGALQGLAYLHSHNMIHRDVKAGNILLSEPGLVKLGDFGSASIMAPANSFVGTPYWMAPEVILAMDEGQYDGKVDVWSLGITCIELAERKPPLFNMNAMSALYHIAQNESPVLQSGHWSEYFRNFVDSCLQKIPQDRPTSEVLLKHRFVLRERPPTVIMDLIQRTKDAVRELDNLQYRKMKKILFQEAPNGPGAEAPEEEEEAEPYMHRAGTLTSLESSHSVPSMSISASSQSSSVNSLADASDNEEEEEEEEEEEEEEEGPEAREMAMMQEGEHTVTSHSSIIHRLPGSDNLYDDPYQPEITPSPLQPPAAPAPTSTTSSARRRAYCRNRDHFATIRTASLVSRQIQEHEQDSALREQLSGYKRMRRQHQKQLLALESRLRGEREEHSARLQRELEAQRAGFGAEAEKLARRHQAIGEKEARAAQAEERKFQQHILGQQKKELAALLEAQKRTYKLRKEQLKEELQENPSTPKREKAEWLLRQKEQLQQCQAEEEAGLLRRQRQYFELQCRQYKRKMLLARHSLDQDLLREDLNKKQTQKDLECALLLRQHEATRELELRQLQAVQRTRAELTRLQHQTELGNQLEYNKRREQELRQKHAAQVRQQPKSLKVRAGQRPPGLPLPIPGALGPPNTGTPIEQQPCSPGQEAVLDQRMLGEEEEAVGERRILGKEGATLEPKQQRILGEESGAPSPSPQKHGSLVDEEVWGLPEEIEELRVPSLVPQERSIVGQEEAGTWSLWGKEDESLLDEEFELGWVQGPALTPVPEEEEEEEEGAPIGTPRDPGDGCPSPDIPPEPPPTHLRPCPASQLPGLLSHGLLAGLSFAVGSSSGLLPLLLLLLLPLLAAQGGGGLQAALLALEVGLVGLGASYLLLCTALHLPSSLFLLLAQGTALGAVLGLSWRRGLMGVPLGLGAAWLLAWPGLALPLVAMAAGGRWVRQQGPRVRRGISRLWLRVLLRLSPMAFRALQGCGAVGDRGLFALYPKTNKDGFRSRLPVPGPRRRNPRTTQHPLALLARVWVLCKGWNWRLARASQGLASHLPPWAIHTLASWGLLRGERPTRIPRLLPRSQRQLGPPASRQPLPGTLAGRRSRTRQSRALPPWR
To be noted: at 10 µM.

The target of test [6] is T4, Serine/threonine-protein kinase TAO3 (Homo sapiens) (UniProt Q9H2K8).
T4 sequence (whole entry): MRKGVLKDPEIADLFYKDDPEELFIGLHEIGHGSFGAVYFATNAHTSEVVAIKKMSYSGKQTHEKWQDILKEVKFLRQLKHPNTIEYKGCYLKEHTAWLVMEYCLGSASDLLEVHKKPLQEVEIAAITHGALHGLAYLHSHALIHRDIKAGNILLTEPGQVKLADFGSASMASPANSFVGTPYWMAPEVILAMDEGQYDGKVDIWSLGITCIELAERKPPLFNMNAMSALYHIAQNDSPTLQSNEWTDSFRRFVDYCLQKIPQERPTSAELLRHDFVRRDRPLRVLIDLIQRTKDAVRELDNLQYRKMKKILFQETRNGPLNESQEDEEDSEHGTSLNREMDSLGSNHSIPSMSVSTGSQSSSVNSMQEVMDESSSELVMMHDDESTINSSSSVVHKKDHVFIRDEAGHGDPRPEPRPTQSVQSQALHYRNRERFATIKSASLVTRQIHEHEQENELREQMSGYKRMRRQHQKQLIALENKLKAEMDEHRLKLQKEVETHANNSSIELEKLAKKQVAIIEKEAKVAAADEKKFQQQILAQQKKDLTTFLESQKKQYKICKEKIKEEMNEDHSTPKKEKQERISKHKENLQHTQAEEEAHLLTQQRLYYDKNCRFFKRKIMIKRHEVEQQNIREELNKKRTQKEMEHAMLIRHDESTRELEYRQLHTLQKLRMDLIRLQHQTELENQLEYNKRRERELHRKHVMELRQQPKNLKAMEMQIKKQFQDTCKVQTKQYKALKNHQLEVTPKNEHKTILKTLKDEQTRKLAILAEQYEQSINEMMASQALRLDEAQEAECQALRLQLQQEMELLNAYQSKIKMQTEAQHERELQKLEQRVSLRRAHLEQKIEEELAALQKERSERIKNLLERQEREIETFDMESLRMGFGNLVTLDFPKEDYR
The following applies: at 1 µM.

For test [7], the target named is T4, Serine/threonine-protein kinase TAO3 (Homo sapiens). The following applies: at 10 µM.
For test [8], the target named is T5, Serine/threonine-protein kinase TBK1 (Homo sapiens) (UniProt Q9UHD2).
T5 sequence (whole entry): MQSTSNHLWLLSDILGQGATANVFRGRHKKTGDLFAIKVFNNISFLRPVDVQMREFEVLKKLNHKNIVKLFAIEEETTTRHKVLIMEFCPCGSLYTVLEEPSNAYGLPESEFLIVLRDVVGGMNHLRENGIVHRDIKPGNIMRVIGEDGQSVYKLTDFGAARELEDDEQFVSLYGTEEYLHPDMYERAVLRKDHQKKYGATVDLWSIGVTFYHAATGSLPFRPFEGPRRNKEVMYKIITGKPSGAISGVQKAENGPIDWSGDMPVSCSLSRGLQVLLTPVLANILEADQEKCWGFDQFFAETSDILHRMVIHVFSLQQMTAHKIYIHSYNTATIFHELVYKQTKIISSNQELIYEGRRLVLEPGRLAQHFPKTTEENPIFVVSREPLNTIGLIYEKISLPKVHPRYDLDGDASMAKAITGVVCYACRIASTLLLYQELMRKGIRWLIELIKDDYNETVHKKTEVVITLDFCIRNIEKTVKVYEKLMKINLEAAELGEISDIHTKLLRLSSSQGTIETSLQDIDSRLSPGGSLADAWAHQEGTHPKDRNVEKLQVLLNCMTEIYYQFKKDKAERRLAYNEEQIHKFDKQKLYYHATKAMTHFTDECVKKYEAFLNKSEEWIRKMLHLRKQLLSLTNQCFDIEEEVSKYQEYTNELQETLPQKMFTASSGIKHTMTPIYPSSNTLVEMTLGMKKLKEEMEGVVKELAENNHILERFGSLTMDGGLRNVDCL
To be noted: at 1 µM.

Test [9] has as its target T5, Serine/threonine-protein kinase TBK1 (Homo sapiens). The following applies: at 10 µM.
The target of test [10] is T6, TGF-beta receptor type-1 (Homo sapiens) (UniProt P36897).
T6 sequence (whole entry): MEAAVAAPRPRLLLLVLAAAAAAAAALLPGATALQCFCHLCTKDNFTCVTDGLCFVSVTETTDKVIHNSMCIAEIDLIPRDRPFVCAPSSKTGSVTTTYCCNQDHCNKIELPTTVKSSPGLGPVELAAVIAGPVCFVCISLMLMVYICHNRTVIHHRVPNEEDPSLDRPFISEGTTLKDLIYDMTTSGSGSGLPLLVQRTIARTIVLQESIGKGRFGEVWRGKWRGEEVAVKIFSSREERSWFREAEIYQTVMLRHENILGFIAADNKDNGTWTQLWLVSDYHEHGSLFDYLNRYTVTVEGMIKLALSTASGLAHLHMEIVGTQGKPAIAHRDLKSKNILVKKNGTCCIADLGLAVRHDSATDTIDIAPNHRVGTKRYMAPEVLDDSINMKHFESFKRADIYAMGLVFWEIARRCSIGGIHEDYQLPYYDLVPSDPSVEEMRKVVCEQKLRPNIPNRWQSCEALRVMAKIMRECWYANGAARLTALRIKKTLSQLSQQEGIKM
The following applies: at 1 µM.

In test [11] the target is T6, TGF-beta receptor type-1 (Homo sapiens). To be noted: at 10 µM.
For test [12], the target named is Insulin-like growth factor 1 receptor (Homo sapiens) (UniProt P08069). To be noted: at 1 µM.
The target is the same in test [13]. To be noted: at 10 µM.
Test [14] deals with T7, Inhibitor of nuclear factor kappa-B kinase subunit alpha (Homo sapiens) (UniProt O15111).
T7 sequence (whole entry): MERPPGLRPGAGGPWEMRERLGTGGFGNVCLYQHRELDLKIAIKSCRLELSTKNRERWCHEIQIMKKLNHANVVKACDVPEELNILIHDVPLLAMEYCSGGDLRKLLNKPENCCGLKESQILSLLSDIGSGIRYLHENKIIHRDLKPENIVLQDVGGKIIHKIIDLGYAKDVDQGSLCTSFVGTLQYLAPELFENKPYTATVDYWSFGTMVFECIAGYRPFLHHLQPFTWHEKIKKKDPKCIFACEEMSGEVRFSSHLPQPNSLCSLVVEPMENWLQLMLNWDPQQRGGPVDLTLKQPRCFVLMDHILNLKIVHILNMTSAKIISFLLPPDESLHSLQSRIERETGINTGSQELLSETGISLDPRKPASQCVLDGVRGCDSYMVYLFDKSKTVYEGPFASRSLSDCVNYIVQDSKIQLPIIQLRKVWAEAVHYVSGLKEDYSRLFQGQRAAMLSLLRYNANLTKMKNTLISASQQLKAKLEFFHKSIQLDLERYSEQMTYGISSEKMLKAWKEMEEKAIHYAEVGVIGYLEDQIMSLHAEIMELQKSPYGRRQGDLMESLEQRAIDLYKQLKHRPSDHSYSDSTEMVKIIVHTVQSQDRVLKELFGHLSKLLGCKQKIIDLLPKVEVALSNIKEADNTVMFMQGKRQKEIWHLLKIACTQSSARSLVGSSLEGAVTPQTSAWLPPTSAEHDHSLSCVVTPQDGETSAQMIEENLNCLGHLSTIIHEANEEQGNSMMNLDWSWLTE
The following applies: at 1 µM.

Test [15] has as its target T7, Inhibitor of nuclear factor kappa-B kinase subunit alpha (Homo sapiens). To be noted: at 10 µM.
Test [16] concerns the target Insulin receptor (Homo sapiens) (UniProt P06213). The following applies: at 1 µM.

Each structure is given as a SMILES string.

Sequence of Insulin-like growth factor 1 receptor (Homo sapiens) (P08069 31-736 limits assumed): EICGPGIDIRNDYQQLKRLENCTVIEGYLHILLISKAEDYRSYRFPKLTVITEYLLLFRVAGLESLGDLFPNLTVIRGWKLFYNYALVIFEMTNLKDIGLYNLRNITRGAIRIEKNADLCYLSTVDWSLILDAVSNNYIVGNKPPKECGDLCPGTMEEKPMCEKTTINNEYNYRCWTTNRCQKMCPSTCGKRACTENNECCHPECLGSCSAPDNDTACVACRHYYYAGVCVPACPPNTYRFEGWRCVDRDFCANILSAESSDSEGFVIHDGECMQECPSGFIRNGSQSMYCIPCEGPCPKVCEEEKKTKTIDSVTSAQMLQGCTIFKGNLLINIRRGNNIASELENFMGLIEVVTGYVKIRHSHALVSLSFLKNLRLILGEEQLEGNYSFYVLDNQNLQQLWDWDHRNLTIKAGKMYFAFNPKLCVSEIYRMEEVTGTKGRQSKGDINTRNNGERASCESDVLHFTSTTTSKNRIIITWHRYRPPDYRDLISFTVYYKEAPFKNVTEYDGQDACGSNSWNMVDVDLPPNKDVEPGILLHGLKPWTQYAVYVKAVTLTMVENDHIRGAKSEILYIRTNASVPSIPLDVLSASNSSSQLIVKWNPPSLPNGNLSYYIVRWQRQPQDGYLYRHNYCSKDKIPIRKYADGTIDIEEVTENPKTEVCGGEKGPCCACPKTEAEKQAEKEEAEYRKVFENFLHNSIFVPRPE
Sequence of Insulin-like growth factor 1 receptor (Homo sapiens) (P08069 741-1367 limits assumed): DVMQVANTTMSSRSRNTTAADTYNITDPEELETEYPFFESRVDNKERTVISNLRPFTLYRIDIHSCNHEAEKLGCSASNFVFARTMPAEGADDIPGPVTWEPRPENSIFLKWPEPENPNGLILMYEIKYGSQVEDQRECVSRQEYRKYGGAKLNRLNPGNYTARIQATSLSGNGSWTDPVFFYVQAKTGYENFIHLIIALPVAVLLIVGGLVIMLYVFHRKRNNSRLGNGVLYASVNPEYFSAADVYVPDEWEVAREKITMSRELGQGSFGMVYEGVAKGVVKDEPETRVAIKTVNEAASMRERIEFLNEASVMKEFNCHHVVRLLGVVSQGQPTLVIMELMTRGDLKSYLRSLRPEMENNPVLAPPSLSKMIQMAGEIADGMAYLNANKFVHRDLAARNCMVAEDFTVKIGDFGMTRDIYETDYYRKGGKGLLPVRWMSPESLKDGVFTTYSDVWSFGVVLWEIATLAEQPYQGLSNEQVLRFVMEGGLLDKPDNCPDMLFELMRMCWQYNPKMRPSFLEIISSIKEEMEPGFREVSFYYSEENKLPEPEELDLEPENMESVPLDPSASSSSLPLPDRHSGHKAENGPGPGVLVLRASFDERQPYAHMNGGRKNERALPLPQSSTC
Sequence of Insulin receptor (Homo sapiens) (P06213 28-758 limits assumed): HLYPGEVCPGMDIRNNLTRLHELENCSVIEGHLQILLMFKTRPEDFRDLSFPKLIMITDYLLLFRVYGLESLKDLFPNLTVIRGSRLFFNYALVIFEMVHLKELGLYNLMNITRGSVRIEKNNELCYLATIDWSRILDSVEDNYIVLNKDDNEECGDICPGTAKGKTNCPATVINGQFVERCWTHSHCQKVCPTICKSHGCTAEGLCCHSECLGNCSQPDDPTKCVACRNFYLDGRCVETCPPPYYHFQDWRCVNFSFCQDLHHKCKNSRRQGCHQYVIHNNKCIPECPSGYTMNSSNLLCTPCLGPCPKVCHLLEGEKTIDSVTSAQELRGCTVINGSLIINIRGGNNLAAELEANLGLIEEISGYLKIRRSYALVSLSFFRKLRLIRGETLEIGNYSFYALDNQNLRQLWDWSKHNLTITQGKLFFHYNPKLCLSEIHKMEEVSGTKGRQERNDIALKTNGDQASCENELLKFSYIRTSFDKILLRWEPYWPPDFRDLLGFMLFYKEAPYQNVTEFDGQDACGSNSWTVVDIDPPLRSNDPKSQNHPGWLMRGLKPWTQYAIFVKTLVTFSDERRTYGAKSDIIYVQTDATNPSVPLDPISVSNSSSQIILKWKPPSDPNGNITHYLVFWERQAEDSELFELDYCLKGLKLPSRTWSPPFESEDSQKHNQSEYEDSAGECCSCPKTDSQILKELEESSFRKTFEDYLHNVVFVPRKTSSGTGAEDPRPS
Sequence of Insulin receptor (Homo sapiens) (P06213 763-1382 limits assumed): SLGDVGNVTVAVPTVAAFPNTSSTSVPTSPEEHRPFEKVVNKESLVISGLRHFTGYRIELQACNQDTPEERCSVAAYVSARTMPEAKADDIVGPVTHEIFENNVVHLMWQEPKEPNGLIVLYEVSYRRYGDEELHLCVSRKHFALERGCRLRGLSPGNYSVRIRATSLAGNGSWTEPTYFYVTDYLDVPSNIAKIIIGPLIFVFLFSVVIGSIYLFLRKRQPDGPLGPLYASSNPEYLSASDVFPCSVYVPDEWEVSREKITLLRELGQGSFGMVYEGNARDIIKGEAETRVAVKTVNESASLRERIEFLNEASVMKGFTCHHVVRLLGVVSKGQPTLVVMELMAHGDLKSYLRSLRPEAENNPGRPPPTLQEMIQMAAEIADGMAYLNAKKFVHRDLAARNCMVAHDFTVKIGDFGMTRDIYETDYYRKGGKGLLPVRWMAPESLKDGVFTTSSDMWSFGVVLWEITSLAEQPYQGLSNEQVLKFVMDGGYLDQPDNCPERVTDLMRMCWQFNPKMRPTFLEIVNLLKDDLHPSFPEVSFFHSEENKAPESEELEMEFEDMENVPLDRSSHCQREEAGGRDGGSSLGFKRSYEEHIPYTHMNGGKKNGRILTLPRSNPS

As to `COc1ccc2c(c1)c(C1=C(c3c[nH]c4ccccc34)C(=O)NC1=O)cn2CCCN(C)C`, the residual activity in test [1] was found to be 69%; in test [2], 82%; in [3] it was 53%; in test [4], 33%; in test [5] it was 28%; in [6], 82%. Besides, the residual activity in test [7] was found to be 37%; in [8], 59%; in test [9], 24%; in [10], 69%; in test [11], 49%; in test [12], 101%. Also, the residual activity in test [13] was found to be 82%; in test [14], 80%; in test [15], 64%; in [16], 100%.

The values above are taken from ChEMBL document CHEMBL2218924, “A broad activity screen in support of a chemogenomic map for kinase signalling research and drug discovery” (Biochem J, 2013).
